Test results published in PubChem BioAssay AID1159580 (chemical genetic matrix, 2015).
The whole screen tested about 5,500 compounds, of which about 2,000 (36%) were called active. Not shown: some 18% with an inconclusive outcome. Rule as the data show it: active = normalized growth mostly below about 0.91 (no sharp cut-off); inconclusive = no clear call, values can overlap the other calls; inactive = mostly above about 0.92. The list shows a part of the results.

Experiment: chemical genetic growth profiling, strain panel (AID 1159580);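 also: tested at 20 µM; growth read once vehicle control cultures reached saturation at 30 °C; 1 = growth at the plate median or of vehicle wells; lower values mean less growth of the strain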
Settings: growth OD

Measured: normalized growth

CC(=O)Nc1c(I)cc(I)c(C(=O)O)c1I
inactive: S. cerevisiae deletion strains, locus YJR075W, strain HOC1, hits give low values 1 | S. cerevisiae deletion strains, locus YKL009W, strain mrt4, hits give low values 0.978 | S. cerevisiae deletion strains, locus YKL068W, hits give low values 0.986 | S. cerevisiae deletion strains, locus YKL085W, strain MDH1 (second series), hits give low values 1.01 | S. cerevisiae deletion strains, locus YKL085W, strain MDH1, hits give low values 1.01 | S. cerevisiae deletion strains, locus YKL160W, strain elf1, hits give low values 0.985 | S. cerevisiae deletion strains, locus YKL190W, strain CNB1, hits give low values 1.02 | S. cerevisiae deletion strains, locus YKR001C, strain vps1, hits give low values 0.986 | S. cerevisiae deletion strains, locus YKR026C, strain gcn3, hits give low values 0.975 | S. cerevisiae deletion strains, locus YKR091W, strain srl3, hits give low values 0.981 | S. cerevisiae deletion strains, locus YLL001W, strain dnm1, hits give low values 0.953 | S. cerevisiae deletion strains, locus YLL026W, hits give low values 0.985 | S. cerevisiae deletion strains, locus YLL041C, strain sdh2, hits give low values 0.972 | S. cerevisiae deletion strains, locus YLR027C, strain aat2, hits give low values 0.981 | S. cerevisiae deletion strains, locus YLR039C, strain RIC1, hits give low values 1.01 | S. cerevisiae deletion strains, locus YLR058C, strain SHM2, hits give low values 0.994 | S. cerevisiae deletion strains, locus YLR102C, strain apc9, hits give low values 0.991 | S. cerevisiae deletion strains, locus YLR113W, strain HOG1, hits give low values 1 | S. cerevisiae deletion strains, locus YLR221C, strain rsa3, hits give low values 1.01 | S. cerevisiae deletion strains, locus YLR258W, strain gsy2, hits give low values 0.976 | S. cerevisiae deletion strains, locus YLR262C, strain YPT6 (second series), hits give low values 0.971 | S. cerevisiae deletion strains, locus YLR262C, strain YPT6, hits give low values 0.954 | S. cerevisiae deletion strains, locus YLR268W, strain sec22, hits give low values 0.996 | S. cerevisiae deletion strains, locus YLR320W, strain mms22, hits give low values 0.99 | S. cerevisiae deletion strains, locus YLR330W, strain CHS5, hits give low values 0.998 | S. cerevisiae deletion strains, locus YLR342W, strain FKS1 (second series), hits give low values 1.04 | S. cerevisiae deletion strains, locus YLR342W, strain FKS1, hits give low values 0.978 | S. cerevisiae deletion strains, locus YLR357W, strain rsc2, hits give low values 1 | S. cerevisiae deletion strains, locus YLR370C, strain arc18, hits give low values 0.989 | S. cerevisiae deletion strains, locus YLR371W, strain rom2, hits give low values 0.993 | S. cerevisiae deletion strains, locus YLR384C, strain iki3, hits give low values 0.98 | S. cerevisiae deletion strains, locus YLR418C, strain cdc73, hits give low values 0.99 | S. cerevisiae deletion strains, locus YML016C, strain PPZ1, hits give low values 0.993 | S. cerevisiae deletion strains, locus YML032C, strain rad52, hits give low values 0.987 | S. cerevisiae deletion strains, locus YML120C, strain ndi1, hits give low values 0.981 | S. cerevisiae deletion strains, locus YML124C, strain tub3, hits give low values 0.988 | S. cerevisiae deletion strains, locus YMR058W, strain fet3, hits give low values 0.989 | S. cerevisiae deletion strains, locus YMR078C, strain ctf18, hits give low values 0.988 | S. cerevisiae deletion strains, locus YMR125W, strain sto1, hits give low values 0.96 | S. cerevisiae deletion strains, locus YMR129W, hits give low values 0.96 | S. cerevisiae deletion strains, locus YMR205C, strain PFK2, hits give low values 0.977 | S. cerevisiae deletion strains, locus YMR223W, strain ubp8, hits give low values 0.972 | S. cerevisiae deletion strains, locus YMR231W, strain pep5, hits give low values 0.982 | S. cerevisiae deletion strains, locus YMR263W, strain SAP30, hits give low values 1.01 | S. cerevisiae deletion strains, locus YMR307W, strain GAS1, hits give low values 1.07 | S. cerevisiae deletion strains, locus YNL067W, strain RPL9B, hits give low values 1 | S. cerevisiae deletion strains, locus YNL071W, strain lat1, hits give low values 0.987 | S. cerevisiae deletion strains, locus YNL128W, strain TEP1, hits give low values 1.01 | S. cerevisiae deletion strains, locus YNL153C, strain GIM3, hits give low values 0.993 | S. cerevisiae deletion strains, locus YNL183C, strain NPR1, hits give low values 0.968 | S. cerevisiae deletion strains, locus YNL209W, strain ssb2, hits give low values 0.99 | S. cerevisiae deletion strains, locus YNL233W, strain BNI4, hits give low values 0.998 | S. cerevisiae deletion strains, locus YNL248C, strain rpa49, hits give low values 0.992 | S. cerevisiae deletion strains, locus YNL250W, strain rad50, hits give low values 0.986 | S. cerevisiae deletion strains, locus YNL271C, strain bni1, hits give low values 0.989 | S. cerevisiae deletion strains, locus YNL298W, strain CLA4, hits give low values 0.986 | S. cerevisiae deletion strains, locus YNL307C, strain MCK1, hits give low values 0.987 | S. cerevisiae deletion strains, locus YNL322C, strain KRE1 (second series), hits give low values 0.971 | S. cerevisiae deletion strains, locus YNL322C, strain KRE1, hits give low values 1 | S. cerevisiae deletion strains, locus YNR049C, strain mso1, hits give low values 0.993 | S. cerevisiae deletion strains, locus YNR052C, strain pop2, hits give low values 0.999 | S. cerevisiae deletion strains, locus YOL006C, strain TOP1, hits give low values 1.02 | S. cerevisiae deletion strains, locus YOL012C, strain htz1 0.771 | S. cerevisiae deletion strains, locus YOL147C, strain pex11, hits give low values 0.992 | S. cerevisiae deletion strains, locus YOR001W, strain rrp6, hits give low values 0.976 | S. cerevisiae deletion strains, locus YOR061W, strain CKA2, hits give low values 1 | S. cerevisiae deletion strains, locus YOR069W, strain VPS5, hits give low values 0.988 | S. cerevisiae deletion strains, locus YOR070C, strain gyp1, hits give low values 0.988 | S. cerevisiae deletion strains, locus YOR080W, strain dia2, hits give low values 0.975 | S. cerevisiae deletion strains, locus YOR083W, strain WHI5, hits give low values 0.984 | S. cerevisiae deletion strains, locus YOR106W, strain vam3, hits give low values 0.964 | S. cerevisiae deletion strains, locus YOR136W, strain idh2, hits give low values 0.987 | S. cerevisiae deletion strains, locus YOR144C, strain elg1, hits give low values 0.995 | S. cerevisiae deletion strains, locus YOR184W, strain ser1, hits give low values 0.969 | S. cerevisiae deletion strains, locus YOR231W, strain MKK1, hits give low values 1.02 | S. cerevisiae deletion strains, locus YOR265W, strain rbl2, hits give low values 0.98 | S. cerevisiae deletion strains, locus YOR270C, strain vph1, hits give low values 0.951 | S. cerevisiae deletion strains, locus YOR290C, strain snf2, hits give low values 1 | S. cerevisiae deletion strains, locus YOR316C, strain cot1, hits give low values 0.991 | S. cerevisiae deletion strains, locus YPL051W, strain arl3, hits give low values 0.981 | S. cerevisiae deletion strains, locus YPL055C, strain LGE1, hits give low values 1.05 | S. cerevisiae deletion strains, locus YPL078C, strain atp4, hits give low values 0.961 | S. cerevisiae deletion strains, locus YPL106C, strain sse1, hits give low values 0.981 | S. cerevisiae deletion strains, locus YPL240C, strain hsp82, hits give low values 0.972 | S. cerevisiae deletion strains, locus YPL241C, strain CIN2, hits give low values 1.01 | S. cerevisiae deletion strains, locus YPL256C, strain CLN2, hits give low values 1.02 | S. cerevisiae deletion strains, locus YPR119W, strain clb2, hits give low values 0.986 | S. cerevisiae deletion strains, locus YPR141C, strain kar3, hits give low values 0.981 | S. cerevisiae deletion strains, locus YPR163C, strain tif3, hits give low values 0.997 | S. cerevisiae deletion strains, locus YPR167C, strain met16, hits give low values 0.983 | S. cerevisiae deletion strains, strain wtn01, hits give low values 0.986 | S. cerevisiae strains, strain wild type, hits give low values 1.05
